Assay outcomes from PubChem BioAssay.
sEH inh = blocks human soluble epoxide hydrolase activity. P34913. recombinant human sEH enzymatic activity assay. inhibition, % at 2 µM. 91,000 tested, 0.34% active. AID 707; in the data active = inhibition above about 80%
sEH activator = soluble epoxide hydrolase (human) activation; activation, % at 2 µM; 91,000 tested, 0.04% active; P34913; purified human sEH enzymatic activity, activator screen; in the data active = activation above about 37%
CYP2C9 inhib = blocks human cytochrome P450 2C9 | CYP2C9 Supersomes, luciferin-H conversion, luminescence | inhibition, % at 5 µM | P11712 | 96,000 tested, 20% active;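 active = blocking of liver enzyme CYP2C9 beyond about 50% at 5 µM, limit read from the data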
CYP2C9 act = CYP2C9 (human) activation; P11712; recombinant CYP2C9, luciferin-H conversion, luminescence; hits give high values; factor 1 = untreated enzyme, 0 = blocked; activation factor at 5 µM; 96,000 tested, 1.4% active; AID 1024;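 active = activation factor of 2 or more for CYP2C9 at a 5 µM dose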;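 note: 0 = sulfaphenazole-blocked wells and 1 = vehicle-only wells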
CYP2C19 inhib = inhibitors of human CYP2C19 | CYP2C19 Supersomes, luciferin-H EGE luminescence, 30 min | inhibition, % at 5 µM | 96,000 tested, 21% active | AID 778;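 active = CYP2C19 inhibition above a set limit at 5 µM in the primary screen, cut at about 50% in these data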;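 note: plate controls were negative control wells for no effect and 2.5 mM tranylcypromine positive control for full effect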
Target sequence (P33261 whole entry, looked up): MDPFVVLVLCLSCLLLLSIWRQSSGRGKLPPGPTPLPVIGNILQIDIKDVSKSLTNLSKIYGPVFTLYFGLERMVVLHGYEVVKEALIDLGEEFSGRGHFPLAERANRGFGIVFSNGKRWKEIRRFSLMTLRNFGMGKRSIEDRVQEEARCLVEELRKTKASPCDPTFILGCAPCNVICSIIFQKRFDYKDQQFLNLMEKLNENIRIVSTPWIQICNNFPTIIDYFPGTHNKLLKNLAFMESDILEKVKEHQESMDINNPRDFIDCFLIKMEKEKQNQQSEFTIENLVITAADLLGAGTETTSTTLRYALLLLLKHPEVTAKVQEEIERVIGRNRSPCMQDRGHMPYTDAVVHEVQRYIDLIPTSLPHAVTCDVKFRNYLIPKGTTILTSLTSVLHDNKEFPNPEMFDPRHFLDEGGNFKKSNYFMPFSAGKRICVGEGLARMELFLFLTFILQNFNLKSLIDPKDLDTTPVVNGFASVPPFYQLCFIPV
CYP2C19 activ = cytochrome P450 2C19 (human) activation; recombinant CYP2C19, luciferin-H EGE luminescence; hits give high values; 0 = fully inhibited enzyme, 1 = untreated enzyme; AID 1025; 96,000 tested, under 10 active; activation factor at 5 µM; P33261;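 active = activation factor of at least 2 at 5 µM in the primary screen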;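 note: 0 = wells with 2.5 mM tranylcypromine and 1 = vehicle-only wells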
The depositor's hits bear a star; nt = no result given. An excerpt weighted towards active compounds, which were near 27% of everything screened.

SMILES	sEH inh	sEH activator	CYP2C9 inhib	CYP2C9 act	CYP2C19 inhib	CYP2C19 activ
Cc1c(O)c(CN2CCCC2)cc2c1oc(=O)c1ccccc12	6	-7	-51	1.5	57*	0.4
Nc1nonc1C(=O)NCCNCc1cc(Br)ccc1OCc1ccccc1F	-11	11	43	0.6	57*	0.4
CCOCCOCCC(C(=O)OCC)P(=O)(c1ccccc1)c1ccccc1 (stereo not drawn)	-5	1	-12	1.1	-7	1.1
CCOC(=O)c1c(C)oc2c1cc(O)c1ccccc12	-9	10	73*	0.3	33	0.7
O=C(Nc1ccccc1)c1n[nH]c(Cn2cncn2)n1	4	-6	-2	1	1	1
Cc1cc(=O)oc(C)c1C(=O)Nc1c(C)n(C)n(-c2ccccc2)c1=O	nt	nt	7	0.9	-5	1.1
Cc1cc(Cl)ccc1OC(C)C(=O)Nc1ccc(S(=O)(=O)Nc2cnc3ccccc3n2)cc1 (stereo not drawn)	-9	10	88*	0.1	-4	1
N#Cc1cc(N)ccc1Sc1ccc(Cl)cc1	5	-5	-87	1.9	50	0.5
COc1ccc(OC)c2[nH]c(=O)c(CCNC(=O)c3cc4ccccc4o3)cc12	nt	nt	36	0.6	63*	0.4
O=C(CCCc1nc(-c2ccc(Cl)cc2)no1)N1CCOCC1	6	-1	nt	nt	nt	nt
N#Cc1c(/N=C/C=C/c2ccccc2)sc2c1CCCC2	5	-4	-27	1.3	14	0.9
CCCCn1c(SCC(=O)NC(C)CC)nc2ccc(N3CCOCC3)cc2c1=O (stereo not drawn)	-9	8	60*	0.4	28	0.7
C=CCN1C(=O)CSC1=Nc1ccc(O)cc1	12	-10	-32	1.3	-9	1.1
CCCNC(=O)c1cccc(C(F)(F)F)c1	10	-9	-1	1	10	0.9
CCC(C)[C@H](NC(=O)NCc1ccccc1Cl)C(=O)OC (stereo partly drawn)	95*	-95	12	0.9	26	0.7
COc1ccc(-c2[nH]ncc2/C=N\NS(=O)(=O)c2ccc(Cl)cc2)cc1	1	1	68*	0.3	90*	0.1
Cc1cc(C)nc(-n2nc(C)c3c(C(F)(F)F)cc(=O)[nH]c32)n1	-5	3	65*	0.4	4	1
Cc1cccc(C)c1OCC(=O)N/N=C/c1cccn1C	8	-6	nt	nt	nt	nt
O=C(COc1ccc(-c2nnco2)cc1)NC1CCCc2ccccc21 (stereo not drawn)	nt	nt	86*	0.1	98*	0
CCOC(=O)C1C(=O)CC(C)(O)C(C(=O)OCC)C1c1cccc(OC(F)(F)C(F)F)c1 (stereo not drawn)	nt	nt	90*	0.1	86*	0.1
O=C(Cn1c(CO)nc2ccccc21)Nc1cc(C(F)(F)F)ccc1N1CCOCC1	0	-2	53*	0.5	38	0.6
O=S(=O)(c1ccc(SCCO)nc1)N1CCCC1	-9	10	-20	1.2	38	0.6
CCOC(=O)C(NS(=O)(=O)c1ccccc1)(C(F)(F)F)P(=O)(OCC(C)C)OCC(C)C (stereo not drawn)	-20	19	16	0.8	10	0.9
CCOc1ccc(NS(=O)(=O)c2ccc(NS(=O)(=O)c3ccccc3)cc2)cc1	-6	5	95*	0	55*	0.5
CC(C)Cn1nc(NC(=O)C(C)(C)C)c2cc3ccccc3nc21	nt	nt	52*	0.5	36	0.6
SMILES	sEH inh	sEH activator	CYP2C9 inhib	CYP2C9 act	CYP2C19 inhib	CYP2C19 activ
c1cc(CSc2nnc(-c3ccc4c(c3)OCO4)o2)ccn1	12	-11	87*	0.1	94*	0.1
COc1cc(OC)cc(C(=O)N/N=C/c2ccc(OC)c(COc3ccc(F)cc3)c2)c1	-4	7	10	0.9	33	0.7
CC(=O)OC1c2ccccc2C(=O)N1c1ccccc1C (stereo not drawn)	-4	3	-2	1	0	1
Cc1ccc(S(=O)(=O)N2CCCC2C(=O)O)s1 (stereo not drawn)	0	1	3	1	-2	1
CCCCCC(=O)NC(NC(=S)N1CCOCC1)C(Cl)(Cl)Cl (stereo not drawn)	22	-19	nt	nt	nt	nt
CCCCCNc1nc(N2CCCC2)c2c(c1C#N)CCN(C)C2	6	-7	30	0.7	29	0.7
Cc1ccc(C(=O)Oc2ccc(Cl)c3cccnc23)cc1[N+](=O)[O-]	2	-2	0	1	3	1
O=C(Nc1ccc(Oc2ccc(NC(=O)c3ccco3)c(NC(=O)c3ccco3)c2)cc1)c1ccco1	47	-45	73*	0.3	51*	0.5
C1=CC2c3ccccc3NC(c3ccncc3)C2C1 (stereo not drawn)	1	-2	73*	0.3	82*	0.2
CCc1nnc(NC(=O)CSc2ncnc3c2oc2ccccc23)s1	5	-6	77*	0.2	25	0.7
CCOc1ccc2[nH]c(=O)c(CN(CCO)C(=O)CC)cc2c1	6	-6	15	0.9	3	1
O=C(O)CCC(=O)c1ccc2c(c1)OCCO2	nt	nt	-7	1.1	-15	1.2
C=CCN1C(=O)/C(=C2/Sc3ccccc3N2C)SC1=Nc1c(C)n[nH]c1C	-2	0	25	0.8	12	0.9
COc1ccc(NC(=O)c2ccco2)cc1N	4	-6	13	0.9	15	0.8
CC1(C)CC(=O)C2=C(C1)N(c1ccc(F)cc1)C(=O)CC2c1cccnc1 (stereo not drawn)	nt	nt	-6	1.1	-4	1
O=C(N1CCOCC1)N1c2ccccc2Sc2ccccc21	20	-19	19	0.8	55*	0.4
CC(Cc1cccs1)NC(=O)Nc1ccc(Cl)cc1 (stereo not drawn)	87*	-86	30	0.7	68*	0.3
Cc1ccc(Cl)cc1NC(=O)c1ccc(CSc2nnnn2C)cc1	15	-13	-24	1.2	1	1
CCc1ccc(-c2nc(CN3CCC(C(=O)NCc4ccco4)CC3)c(C)o2)cc1	0	2	22	0.8	11	0.9
COc1cccc(Nc2nc(-c3sc(NC(=O)c4ccccc4)nc3C)cs2)c1	20	-19	59*	0.4	23	0.8
c1cc(-c2nnc3n2CCC3)[nH]n1	nt	nt	-12	1.1	13	0.9
CCN(CC)c1ccc(NC(=O)c2cnn(CC)c2)cc1	-2	6	-11	1.1	7	0.9
CCCCNC(=O)c1onc(CSc2cc(C)ccc2C)c1C(=O)O	-4	5	78*	0.2	10	0.9
CN(c1ccccc1C(=O)Nc1ccc(S(=O)(=O)N2CCCCC2)cc1)S(C)(=O)=O	-18	15	16	0.8	-12	1.1
COc1ccccc1-c1nnc(SCC(=O)O)n1C	-3	3	-10	1.1	6	0.9
N#CCc1c(C#N)c(N)nc(N2CCN(Cc3ccc4c(c3)OCO4)CC2)c1C#N	3	0	54*	0.5	0	1
Cc1ccc(S(=O)(=O)c2nc(N3CCOCC3)sc2Cl)cc1	-2	5	6	0.9	36	0.6
